This is part of a sample that, as a whole, favours compounds with a hit. Of some 83,000 tested, about 20% had one in any assay.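 The test compound was applied at a single concentration to cells in 96-well plates for 48 hours, and percent growth was recorded.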 Unmarked numbers belong to inactive results. Activity calls are given as the source filed them. Rule for the calls: active = growth percent below 10; inactive = the rest.

The first experiment has as its system PC-3 prostate. The experiment in a line: NCI-60 one-dose screen, 48 h (100 = growth as untreated, 0 = no growth, -100 = all killed). As to conditions: 10 µM unless noted.
As for `Fc1ccc2c(c1)c(-c1nc(-c3c[nH]c4ncccc34)cs1)cn2CCCN1CCCCC1`, the growth was 47.9%.
With `CN(C)c1ccc(N=C2C=CC(=O)C=C2)cc1`, the growth is 64.4%.
For `Cc1ccncc1C(=O)O`, the growth is 90.1%.
For `COc1cc2ncnc(Nc3ccc(Oc4ccnc(C)c4)c(C)c3)c2cc1NC(=O)CC1CCSS1` (stereo not drawn), the growth was -50.3% (active).
The same measure, in the same setting: next, `O=C1Nc2ccccc2/C1=C/c1cn(CCCn2c3ccccc3c(=O)c3ccccc32)c2ccccc12`: 62.5%.
For the molecule `CCCCC[C@H]1CC=C2C(=O)C(Cl)=C[C@@H]2CC=CCCCC(=O)O[C@@H](CCCCC)CC=C2C(=O)C(Cl)=C[C@@H]2CC=CCCCC(=O)O[C@@H](CCCCC)CC=C2C(=O)C(Cl)=C[C@@H]2CC=CCCCC(=O)O1`, the growth was 70.2% [8 µM].
Take `O=C1c2ccccc2NC(c2cn(-c3ccccc3)nc2-c2cccs2)N1Cc1ccccc1` (stereo not drawn): the growth was 64.8%.
Regarding `COC(=O)[C@]12CC[C@@H](C)[C@H](C)[C@@H]1C1=CC[C@@H]3[C@@]4(C)C[C@@H](O)[C@H](O)[C@@](C)(CO)C4=CC[C@@]3(C)[C@]1(C)CC2`, the growth was -85.1% (active).
For `Cn1c(=O)c2c(nc(Br)n2CC(=O)Nc2ccc(F)cc2)n(C)c1=O`, the growth is 75.5%.
Turning to `CCN(CC)CCCCCCNc1ccnc2cc(Cl)ccc12`, the growth was 87%.
`C#CCC(C)(O)/C=C/C1=C(C)CCCC1(C)C` (stereo not drawn): the growth was 77.6%.

Another experiment concerns SK-MEL-5 melanoma. The description is as above. The conditions noted are these: 10 µM unless noted.
As for `CC(C)(C)c1ccc(OCCCCCCCN2CCNCC2)cc1`, the growth is 43.9%.
For `O=Cc1nc2ccccc2[nH]1`, the growth is 102%.
Same read-out and setting: for `C[C@]12CC[C@@H]3c4ccc(O)cc4CC[C@H]3[C@@H]1C[C@H](O)[C@@H]2O` the value was 94.1%; for `Cn1c(=O)c2c(ncn2CCC(=O)Nc2ccc(F)cc2)n(C)c1=O`, 111%.
In the case of `CN(C)CCCCC(C(=O)CBr)(c1ccccc1)c1ccccc1`, the growth was 35%.
In the case of `C[C@@H]1CCCCCCCCC[C@H](O)C(=O)C[C@@H](SC[C@@H](O)C(=O)O)C(=O)O1`, the growth is 104%.
Same read-out and setting: for `O=C(N/N=C/c1ccccc1SSc1ccccc1/C=N/NC(=O)c1ccccc1)c1ccccc1` the value was 22.5%; for `CC/C=C\C[C@H]1CC=C2C(=O)C=C[C@@H]2CC=CCCCC(=O)O[C@@H](CCCCC)CC=C2C(=O)C=C[C@@H]2CC=CCCCC(=O)O[C@@H](CCCCC)CC=C2C(=O)C=C[C@@H]2CC=CCCCC(=O)O[C@@H](CCCCC)CC=C2C(=O)C=C[C@@H]2CC=CCCCC(=O)O1`, 17.9% [7.9 µM]; for `COc1ccc(NC(=S)N/N=C/c2ccccc2SSCCC(=O)OC[C@H]2O[C@H](O)[C@H](O)[C@@H](O)[C@@H]2O)cc1`, 71.7%.
Same read-out and setting: next, `Fc1ccc(Nc2nnc(-c3ccc(Cl)cc3)o2)cc1`: 99.8%.
For `COC(=O)[C@]12CC[C@@H](C)[C@H](C)[C@@H]1C1=CC[C@@H]3[C@@](C)(CC#N)C4=C(C[C@@]3(C)[C@]1(C)CC2)OC[C@]4(C)C=O`, the growth was -89% (active).
Turning to `COc1ccc(/C=C/C(=O)NCC(C)O)cc1` (stereo not drawn), the growth is 101%.
As for `COc1cnc2c(c1)C(=O)c1c-2n(CCCNC(C)C)c(=O)c2cc([N+](=O)[O-])ccc12`, the growth was -98.9% (active).
Take `Cn1cc(-c2csc(-c3cn(CCNC(=O)OC(C)(C)C)c4ccc(F)cc34)n2)c2cccnc21`: the growth was 23.6%.
Regarding `NCCn1cc(-c2nc(-c3c[nH]c4ncccc34)cs2)c2cc(F)ccc21`, the growth is 80%.
The same measure, in the same setting: next, `Cc1cc(N2CCCCC2)nc(N(CCNc2ccnc3cc(Cl)ccc23)Cc2ccco2)n1`: -90.5% (active).
On to `Fc1ccc(Nc2nc(Nc3ccc(-c4nc5ccccc5[nH]4)cc3)nc(N3CCCC3)n2)cc1`, for which the growth was 87%.
Turning to `Brc1ccc2c(c1)c(-c1nc(-c3c[nH]c4ncccc34)cs1)cn2CCCN1CCCCC1`, the growth is -59.5% (active).
As to `O=C1CNCCN1`, the growth was 101%.
The same measure, in the same setting: for `COC(=O)[C@]12CC[C@@H](C)[C@H](C)[C@@H]1C1=CC[C@@H]3[C@@]4(C)CC(=O)[C@H](OC(=O)c5ccco5)[C@@]5(C)COC(=C45)C[C@@]3(C)[C@]1(C)CC2` the value was -46.1% (active).
Still for that read-out and setting: next, `NCCn1cc(-c2nc(-c3c[nH]c4ncccc34)cs2)c2cc(Br)ccc21`: 85.1%.
Regarding `Cc1cc(N2CCCCC2)nc(N(CCCNc2ccnc3cc(Cl)ccc23)Cc2ccco2)n1`, the growth is -91.8% (active).

(Values after PubChem BioAssay (NCI).)
